Experiments:
Assay in all cases: protein binding microarray; high values mean tight binding
Details in all cases: dsDNA, one strand shown
[1] = biological target: RELARELA (p65 homodimer) (Homo sapiens, UniProt Q04206 1-307)
[2] = biological target: p50p50 homodimer (Homo sapiens, UniProt P19838 7-356)
[3] = biological target: T1, p52p52 homodimer (Homo sapiens, UniProt Q00653 4-332)
T1 sequence: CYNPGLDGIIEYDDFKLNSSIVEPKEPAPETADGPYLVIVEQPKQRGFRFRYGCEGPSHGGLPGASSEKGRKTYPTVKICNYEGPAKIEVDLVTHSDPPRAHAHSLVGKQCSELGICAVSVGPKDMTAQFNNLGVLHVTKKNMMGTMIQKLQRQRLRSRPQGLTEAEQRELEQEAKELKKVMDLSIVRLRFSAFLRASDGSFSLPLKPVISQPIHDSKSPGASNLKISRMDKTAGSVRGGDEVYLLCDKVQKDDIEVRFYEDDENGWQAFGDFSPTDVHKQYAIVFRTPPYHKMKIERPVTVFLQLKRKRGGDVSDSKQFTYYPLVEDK

[4] = biological target: RELA (p65) subunit of heterodimer;p50 subunit (Homo sapiens;Homo sapiens, UniProt Q04206;P19838 1-307;7-356)
[5] = biological target: RELA (p65) subunit of heterodimer;p52 subunit (Homo sapiens;Homo sapiens, UniProt Q04206;Q00653 1-307;4-332)
[6] = biological target: RELB subunit;p50 subunit (Homo sapiens;Homo sapiens, UniProt Q01201;P19838 120-401;7-356)
[7] = biological target: T2, RELB subunit;p52 subunit (Homo sapiens;Homo sapiens, UniProt Q01201;Q00653 120-401;4-332)
T2 sequence 1: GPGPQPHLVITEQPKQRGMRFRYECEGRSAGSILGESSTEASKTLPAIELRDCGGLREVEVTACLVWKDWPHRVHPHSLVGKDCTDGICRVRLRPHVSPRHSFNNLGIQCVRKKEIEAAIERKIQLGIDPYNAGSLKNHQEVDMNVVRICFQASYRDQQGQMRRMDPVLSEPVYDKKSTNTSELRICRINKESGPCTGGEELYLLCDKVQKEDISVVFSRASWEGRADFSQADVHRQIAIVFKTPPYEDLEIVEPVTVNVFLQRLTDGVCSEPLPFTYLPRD
T2 sequence 2: T1 sequence

[8] = biological target: C-Rel subunit;p50 subunit (Homo sapiens;Homo sapiens, UniProt Q04864;P19838 1-285;7-356)
[9] = biological target: T3, C-Rel subunit;p52 subunit (Homo sapiens;Homo sapiens, UniProt Q04864;Q00653 1-285;4-332)
T3 sequence 1: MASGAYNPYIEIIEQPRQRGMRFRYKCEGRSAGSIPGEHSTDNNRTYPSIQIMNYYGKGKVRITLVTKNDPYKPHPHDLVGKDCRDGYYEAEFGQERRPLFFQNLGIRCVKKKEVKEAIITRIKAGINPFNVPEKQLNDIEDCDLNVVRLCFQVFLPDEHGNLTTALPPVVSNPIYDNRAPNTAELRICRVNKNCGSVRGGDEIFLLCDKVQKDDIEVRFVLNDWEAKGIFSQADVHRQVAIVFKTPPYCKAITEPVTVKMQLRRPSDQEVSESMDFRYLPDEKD
T3 sequence 2: T1 sequence

p50p50 homodimer, sequence (P19838 7-356): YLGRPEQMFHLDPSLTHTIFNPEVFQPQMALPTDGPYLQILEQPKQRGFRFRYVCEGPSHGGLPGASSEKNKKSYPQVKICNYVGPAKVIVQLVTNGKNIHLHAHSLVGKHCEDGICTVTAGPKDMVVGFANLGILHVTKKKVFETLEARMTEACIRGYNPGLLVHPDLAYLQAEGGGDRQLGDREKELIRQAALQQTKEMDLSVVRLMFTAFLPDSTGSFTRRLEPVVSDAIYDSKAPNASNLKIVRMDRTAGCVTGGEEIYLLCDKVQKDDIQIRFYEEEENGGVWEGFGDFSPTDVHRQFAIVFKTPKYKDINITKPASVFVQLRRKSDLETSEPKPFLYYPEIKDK
RELARELA (p65 homodimer), sequence (Q04206 1-307): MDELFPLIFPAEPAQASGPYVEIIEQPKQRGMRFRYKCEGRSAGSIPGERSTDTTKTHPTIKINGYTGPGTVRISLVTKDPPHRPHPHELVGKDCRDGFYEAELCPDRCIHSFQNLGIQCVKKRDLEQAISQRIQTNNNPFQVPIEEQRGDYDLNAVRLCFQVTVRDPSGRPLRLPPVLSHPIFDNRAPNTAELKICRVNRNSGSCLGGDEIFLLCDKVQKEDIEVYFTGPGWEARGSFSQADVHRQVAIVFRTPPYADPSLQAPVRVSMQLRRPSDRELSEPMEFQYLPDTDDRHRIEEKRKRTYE
RELA (p65) subunit of heterodimer;p50 subunit, sequence (Q04206 1-307, chain 1 of 2): as the sequence (Q04206 1-307) above
RELA (p65) subunit of heterodimer;p50 subunit, sequence (P19838 7-356, chain 2 of 2): as the sequence (P19838 7-356) above

Row | Sequence | binding signal [1] | binding signal [2] | binding signal [3] | binding signal [4] | binding signal [5] | binding signal [6] | binding signal [7] | binding signal [8] | binding signal [9]
1 | GAGATAGTCCT | -0.228 z-score | -0.791 z-score | -0.575 z-score | -0.973 z-score | -0.809 z-score | -0.986 z-score | -0.865 z-score | -1.2 z-score | -0.764 z-score
2 | CAGAAAATCCC | 1.82 z-score | 0.978 z-score | 1.18 z-score | 0.992 z-score | 1.13 z-score | 0.966 z-score | 1.04 z-score | 0.902 z-score | 1.19 z-score
3 | AGATGGTCCCC | -0.243 z-score | 0.441 z-score | 0.342 z-score | 0.0737 z-score | 0.172 z-score | 0.435 z-score | 0.355 z-score | 0.292 z-score | 0.217 z-score
4 | CGAATATTCCC | 1.87 z-score | 0.695 z-score | 0.525 z-score | 0.873 z-score | 0.929 z-score | 0.405 z-score | 0.536 z-score | 0.941 z-score | 0.858 z-score
5 | AGAAGCATCCC | -0.382 z-score | -1.4 z-score | -0.607 z-score | -0.83 z-score | -0.795 z-score | -0.706 z-score | -0.776 z-score | -1.06 z-score | -0.81 z-score
6 | CAATGAATCCC | -0.259 z-score | -0.487 z-score | -0.235 z-score | -0.428 z-score | -0.353 z-score | -0.22 z-score | -0.356 z-score | -0.0958 z-score | -0.345 z-score
7 | GGAATGGTCCT | 0.313 z-score | -1.37 z-score | -0.493 z-score | -0.849 z-score | -0.627 z-score | -0.903 z-score | -0.612 z-score | -0.89 z-score | -0.524 z-score
8 | GGATTCCCCCT | 2.01 z-score | 1.46 z-score | 2.93 z-score | 2.64 z-score | 2.73 z-score | 2.83 z-score | 2.57 z-score | 2.03 z-score | 2.78 z-score
9 | CGGAATTTCCT | 3.7 z-score | -0.012 z-score | -0.109 z-score | 1.2 z-score | 0.553 z-score | -0.413 z-score | -0.0415 z-score | 0.843 z-score | 0.719 z-score
10 | CAATATTTCCC | 2.26 z-score | 1.03 z-score | 0.706 z-score | 1.27 z-score | 1.06 z-score | 0.775 z-score | 0.965 z-score | 1.45 z-score | 1.08 z-score
11 | GAGGTAGTCCC | 0.343 z-score | 0.907 z-score | 0.506 z-score | 0.436 z-score | 0.326 z-score | 0.57 z-score | 0.233 z-score | 0.447 z-score | 0.318 z-score
12 | GGAGGTATCCC | -0.331 z-score | -1.01 z-score | -0.304 z-score | -0.519 z-score | -0.401 z-score | -0.488 z-score | -0.395 z-score | -0.57 z-score | -0.276 z-score
13 | AGAGATGCCCT | -0.748 z-score | -1.63 z-score | -0.655 z-score | -0.706 z-score | -0.889 z-score | -1.04 z-score | -0.94 z-score | -0.882 z-score | -0.704 z-score
14 | GGGTGGCCCCC | -0.733 z-score | 0.527 z-score | 0.796 z-score | 0.639 z-score | 0.996 z-score | 0.399 z-score | 0.74 z-score | 0.773 z-score | 0.833 z-score
15 | CGAGTCTTCCC | 0.331 z-score | -0.565 z-score | -0.302 z-score | -0.0997 z-score | -0.304 z-score | -0.386 z-score | -0.409 z-score | 0.0328 z-score | -0.153 z-score
16 | CAAAGAACCCT | -0.87 z-score | -0.409 z-score | -0.354 z-score | -0.631 z-score | -0.614 z-score | -0.682 z-score | -0.58 z-score | -0.78 z-score | -0.544 z-score

Row | Sequence | binding signal [1] | binding signal [2] | binding signal [3] | binding signal [4] | binding signal [5] | binding signal [6] | binding signal [7] | binding signal [8] | binding signal [9]
17 | AAGTGATTCCT | -0.0511 z-score | -0.869 z-score | -0.482 z-score | -0.602 z-score | -0.719 z-score | -0.843 z-score | -0.976 z-score | -0.572 z-score | -0.598 z-score
18 | CAATTCCCCCC | 1.09 z-score | 1.66 z-score | 1.93 z-score | 2.3 z-score | 1.94 z-score | 2.19 z-score | 2.34 z-score | 1.94 z-score | 1.85 z-score
19 | CAGTACCCCCC | -0.045 z-score | 1.15 z-score | 0.733 z-score | 0.954 z-score | 0.96 z-score | 0.927 z-score | 1.16 z-score | 0.886 z-score | 0.823 z-score
20 | GAATGCCTCCT | -0.0578 z-score | -1.27 z-score | -0.691 z-score | -0.691 z-score | -0.961 z-score | -1.06 z-score | -1.25 z-score | -1.51 z-score | -0.845 z-score
21 | GGATAGTCCCT | 1 z-score | 1.18 z-score | 1.57 z-score | 1.47 z-score | 1.43 z-score | 0.994 z-score | 1.65 z-score | 1.15 z-score | 1.82 z-score
22 | AAGTGTATCCC | -0.0644 z-score | -0.719 z-score | -0.379 z-score | -0.553 z-score | -0.504 z-score | -0.584 z-score | -0.4 z-score | -0.695 z-score | -0.382 z-score
23 | GGAAGAACCCC | 0.624 z-score | 0.621 z-score | 0.666 z-score | 1.02 z-score | 1.03 z-score | 0.343 z-score | 0.678 z-score | 0.685 z-score | 0.755 z-score
24 | AGGATCACCCT | -0.477 z-score | -0.136 z-score | -0.277 z-score | -0.316 z-score | -0.525 z-score | -0.14 z-score | -0.242 z-score | -0.558 z-score | -0.421 z-score
25 | AAGGGTGCCCT | -1.07 z-score | -1.79 z-score | -0.569 z-score | -1.02 z-score | -0.718 z-score | -0.876 z-score | -0.74 z-score | -1.1 z-score | -0.646 z-score
26 | GAATGTTTCCC | 2.03 z-score | 0.423 z-score | 0.332 z-score | 1.09 z-score | 0.797 z-score | 0.422 z-score | 0.655 z-score | 1.2 z-score | 0.614 z-score
27 | AAAGGCCTCCC | -1.18 z-score | -0.959 z-score | -0.552 z-score | -0.794 z-score | -0.782 z-score | -0.857 z-score | -0.868 z-score | -1.17 z-score | -0.735 z-score
28 | CAATAGCCCCT | -0.581 z-score | 1.17 z-score | 0.673 z-score | 0.506 z-score | 0.808 z-score | 0.574 z-score | 0.89 z-score | 0.189 z-score | 0.555 z-score
29 | AAAGGAGTCCC | 0.141 z-score | 0.939 z-score | 0.569 z-score | 0.732 z-score | 0.431 z-score | 0.907 z-score | 0.607 z-score | 0.81 z-score | 0.405 z-score
30 | GGAATTACCCC | 2.91 z-score | 0.961 z-score | 1.76 z-score | 1.92 z-score | 2.08 z-score | 1.18 z-score | 1.85 z-score | 1.44 z-score | 2.35 z-score
31 | AGGTGACTCCT | -0.642 z-score | -0.518 z-score | -0.228 z-score | -0.661 z-score | -0.704 z-score | -0.778 z-score | -0.791 z-score | -0.985 z-score | -0.779 z-score
